Most compounds without a hit are left out; they make up all but 6.1% or so of the library.
Gal4-VP16 FLuc: Gal4-VP16 reporter inhibition counter-screen; Drosophila S2 Gal4-VP16 UAS-luciferase, luminescence, 20 h; Potency, µM (series often up to 53.6 µM), hits mostly inhibitors; actives 3.5% (n = 310,000); AID 2546;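 note: Gal4-VP16 expression switched on by copper sulfate through the metallothionein promoter; nearly all actives have a fitted effect of over 50% in size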
RORgamma inh: blocks mouse ROR gamma transcriptional activity | P51450 | Drosophila S2 Gal4-RORgamma UAS-luciferase reporter, 20 h | Potency, µM (titrated, usually from 53.6 µM), usual class: inhibitors | actives 5.4% (n = 310,000); note: nearly all actives have a fitted effect of over 60% in size
Target sequence (P51450 whole entry, looked up, the tested form may be a part): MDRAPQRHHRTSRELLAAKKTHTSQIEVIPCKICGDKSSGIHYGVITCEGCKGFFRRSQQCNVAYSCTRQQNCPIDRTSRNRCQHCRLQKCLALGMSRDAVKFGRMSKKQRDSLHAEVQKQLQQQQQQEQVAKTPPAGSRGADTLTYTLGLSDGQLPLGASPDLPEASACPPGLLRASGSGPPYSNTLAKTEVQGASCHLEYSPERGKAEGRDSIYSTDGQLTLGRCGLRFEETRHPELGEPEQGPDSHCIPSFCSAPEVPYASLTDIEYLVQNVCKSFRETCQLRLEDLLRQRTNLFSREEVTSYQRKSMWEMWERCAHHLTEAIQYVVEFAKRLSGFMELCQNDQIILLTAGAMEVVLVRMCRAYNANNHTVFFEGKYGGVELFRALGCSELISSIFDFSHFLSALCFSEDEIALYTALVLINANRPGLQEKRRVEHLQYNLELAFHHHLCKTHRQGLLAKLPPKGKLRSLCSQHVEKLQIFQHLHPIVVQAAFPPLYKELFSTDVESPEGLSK
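Drosophila S2 cells stably expressing Gal4-DBD/mouse RORγ fusion under metallothionein promoter plus UAS-luciferase; compound 1 h, then 700 uM CuSO4 induction for 20 h at ambient temperature; inhibition read as reduced luminescence.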
ATXN2 expr inh: ATXN2 expression inhibition; HEK-293 ATXN2-luciferase reporter, luminescence, 24 h; actives 0.72% (n = 360,000); Potency, µM (titrated, usually from 57 µM), hits mostly inhibitors; note: nearly all actives have a fitted effect of over 55% in size
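ATXN2-luciferase reporter cells (luciferase flanked by upstream and downstream ATXN2 gene portions) were treated 24 h at 37 °C with compounds at up to 57 uM. SteadyGlo luminescence gave expression; GF-AFC fluorescence gave viability.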
HepG2 tox: kills HepG2 cells in TGF-b inhibitor counter-screen; AID 588856; actives 0.76% (n = 410,000); HepG2 CAGA-GFP viability, ATP luminescence, 18 h; Potency, µM (highest dose often 46.1 µM), most hits filed as cytotoxic
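CellTiter-Glo luminescence gave cytotoxicity after 18 hours at 37 degrees C. The cells were HepG2 CAGA-GFP in 1% FBS DMEM, stimulated with 500 pg/mL TGF-beta after compound addition. %Activity was normalised to no-cell wells (complete cell-killing) and DMSO (no toxicity), and curves were fitted and classified.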
ATXN viability: reduces viability in counter-screen for ATXN expression inhibitors; S2 cells (HEK-293 line with an ATXN2-luciferase reporter) viability, CellTiter-Fluor protease fluorescence, 24 h; Potency, µM (titrated, usually from 56.7 µM), usual class: cytotoxic; actives 0.49% (n = 400,000); note: nearly all actives have a fitted effect of over 40% in size
TGFb inhibitor: blocks TGF-b signaling | HepG2 CAGA-GFP TGF-b/SMAD3 reporter, GFP fluorescence, 18 h; TGF-beta stimulated, 500 pg/mL final | Potency, µM (titrated, usually from 46.1 µM), hits mostly inhibitors | actives 1.2% (n = 410,000) | AID 588855; note: nearly all actives have a fitted effect of over 65% in size
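Inhibition of TGF-beta-driven CAGA-GFP reporter expression in HEPG2 cells is measured by cellular GFP fluorescence after 18 h stimulation with 500 pg/mL recombinant TGF-beta in 1% FBS medium at 37 degrees C.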
Each line names hits and unclear results; the compound was inactive in the other large screens. Calls come from the whole dose curve; as a rule, active = well fitted curve in the direction sought with a large enough effect; inconclusive = small, poorly fitted or top-dose-only effect, or another doubt; inactive = no such curve, though single readings can be large; an effect the other way counts as inactive or inconclusive.

O=S(=O)(c1ccc(Cl)c(NC(=S)N/N=C/c2ccc(O)cc2)c1)N1CCOCC1	Gal4-VP16 FLuc 6.3µM, RORgamma inh 10µM, ATXN2 expr inh inconclusive, ATXN viability inconclusive, TGFb inhibitor inconclusive
CNC(=S)NNc1nncc2ccccc12	Gal4-VP16 FLuc 4.47µM, RORgamma inh 5.01µM
C[C@]12CC[C@H]3c4ccc(OC[C@H]5CO5)cc4CC[C@H]3[C@H]1CC[C@@H]2O	none (no result: ATXN2 expr inh, HepG2 tox, ATXN viability, TGFb inhibitor)
Cc1cc2oc(C(=O)N(Cc3ccccc3)C3CCS(=O)(=O)C3)cc(=O)c2cc1C (centres undefined)	none (no result: Gal4-VP16 FLuc, RORgamma inh)
Cc1cccc(/C=N/NC(=O)c2cc(Br)ccc2O)n1	Gal4-VP16 FLuc inconclusive, RORgamma inh inconclusive (no result: ATXN viability)
COc1ccc(C(=O)Nc2c(-c3cccs3)c(=O)c3ccccc3n2C)cc1	ATXN viability inconclusive
O=C(Nc1ccc2c(c1)OCO2)c1cc(-c2ccc(O)cc2)on1	Gal4-VP16 FLuc inconclusive
CCOc1ccc(C(C)NC(=O)c2ccccc2F)cc1 (centres undefined)	none
CCOC(=O)c1cc(=O)c2c(OCC(COc3cccc4oc(C(=O)OCC)cc(=O)c34)OC(=O)[C@@H](N)CCCCN)cccc2o1	none (no result: Gal4-VP16 FLuc, RORgamma inh, HepG2 tox, TGFb inhibitor)
O=C(/C=C/c1ccccc1F)c1cccc([N+](=O)[O-])c1	Gal4-VP16 FLuc inconclusive, RORgamma inh inconclusive, HepG2 tox 14.1µM, ATXN viability inconclusive, TGFb inhibitor inconclusive (no result: ATXN2 expr inh)
O=c1c2c(-c3ccccc3)csc2ncn1/N=C/c1cccc([N+](=O)[O-])c1O	RORgamma inh 20µM
CC(C)c1ccc(NC(=O)C2CCCN(S(=O)(=O)c3ccc4[nH]c(=O)oc4c3)C2)cc1 (centres undefined)	none (no result: Gal4-VP16 FLuc, RORgamma inh)
O=c1c2c(-c3ccccc3)csc2ncn1/N=C/c1ccc(O)c([N+](=O)[O-])c1	ATXN viability inconclusive (no result: ATXN2 expr inh)
Cc1cccc2sc(NNC(=O)C3=COCCO3)nc12	Gal4-VP16 FLuc 12.6µM, RORgamma inh 2.24µM
CCC(NC(=S)NCc1ccc(F)cc1)c1ccc(C)cc1 (centres undefined)	Gal4-VP16 FLuc 3.16µM, RORgamma inh 2.82µM, TGFb inhibitor inconclusive
C/C(=N\NC(N)=S)c1cc(-c2ccccc2)c(-c2ccccc2)s1	Gal4-VP16 FLuc 1.41µM, RORgamma inh 0.447µM, ATXN2 expr inh inconclusive, ATXN viability inconclusive, TGFb inhibitor 12.6µM
CC(C)c1ccc(C(=O)NNC(=O)c2ccncc2)cc1	none
Cc1ccc(CNC(=O)C2CCN(S(=O)(=O)c3ccc4[nH]c(=O)ccc4c3)CC2)cc1	none (no result: Gal4-VP16 FLuc, RORgamma inh)
CCOc1ccc(S(=O)(=O)NCc2ccncc2)cc1	TGFb inhibitor inconclusive
CNC(=O)CC12CC3CC(CC(C3)C1)C2	none
Cc1ccsc1/C=N/NC(=O)c1cccs1	Gal4-VP16 FLuc 13µM, RORgamma inh 10µM
C[C@]12CCC(=O)C=C1CC[C@@H]1[C@H]2[C@@H](O)C[C@@]2(C)[C@H]1CC[C@]2(O)C(=O)CO	none (no result: HepG2 tox, ATXN viability, TGFb inhibitor)
CC(=O)Nc1ccc(S(=O)(=O)NCc2ccncc2)cc1	Gal4-VP16 FLuc 2µM, RORgamma inh 7.08µM
O=C(NC(=S)N1CCOCC1)c1cc2ccccc2o1	Gal4-VP16 FLuc 3.2µM, RORgamma inh 1µM
COc1ccccc1OCC(=O)Nc1ccc(S(=O)(=O)N2CCOCC2)cc1	none
Cn1cc(-c2cc3n(n2)CCC(=O)N3CCCC(=O)NCc2ccc(F)cc2)c2ccccc21	none (no result: Gal4-VP16 FLuc, RORgamma inh)
COc1ccc2c(-c3ccccc3)cc(SCC(=O)NC3CCS(=O)(=O)C3)nc2c1 (centres undefined)	RORgamma inh 11µM, TGFb inhibitor inconclusive
CC(=O)N1CCc2c(sc3c2c(=O)n(-c2cc(Cl)ccc2C)c(=O)n3Cc2ccccc2F)C1	ATXN2 expr inh inconclusive, ATXN viability inconclusive (no result: Gal4-VP16 FLuc, RORgamma inh)
Cc1ccc(CN2CCOc3ccc(CN4CCC(Oc5cccnc5)CC4)cc3C2)o1	none (no result: Gal4-VP16 FLuc, RORgamma inh, ATXN2 expr inh, HepG2 tox, TGFb inhibitor)
CC(=O)C1=C(C)NC(SCC(=O)c2ccc(Cl)cc2)=C(C#N)C1c1ccco1 (centres undefined)	Gal4-VP16 FLuc inconclusive, RORgamma inh inconclusive
Cc1nn(Cc2ccccc2Cl)c2sc(C(=O)Nc3nccs3)cc12	Gal4-VP16 FLuc inconclusive, RORgamma inh 10µM
CC(=O)N1CCN(c2ccc(OCc3nn(C)c(C)c3-c3cccc4c(CCCOc5cccc6ccccc56)c(C(=O)O)n(Cc5cccnc5)c34)cc2)CC1	none (no result: Gal4-VP16 FLuc, RORgamma inh, HepG2 tox, ATXN viability, TGFb inhibitor)
CNC(=S)NNC(=O)c1sc2cc(C(F)(F)F)cnc2c1-c1cccnc1	RORgamma inh 18µM

Screening results as filed in PubChem.
